Where two headings read alike, the source gives them in different places.
Legend:
Parameters in all cases: species or system human, MV4-11 + K-562 + COLO205 + SK-N-BE2 + OVCAR-8
[1] = tested on: ACVR1; conditions: read-out: apparent Kd; compound concentrations:100 nM and 1000 nM (sheet 'Samples'); n = 1
[2] = tested on: CDK10; conditions: read-out: apparent Kd; compound concentrations:100 nM and 1000 nM (sheet 'Samples'); n = 1
[3] = tested on: IKBKE; conditions: read-out: apparent Kd; compound concentrations:100 nM and 1000 nM (sheet 'Samples'); n = 1
[4] = tested on: NEK9; conditions: read-out: apparent Kd; compound concentrations:100 nM and 1000 nM (sheet 'Samples'); n = 1
[5] = tested on: PIK3C3; conditions: read-out: apparent Kd, n = 1
[6] = tested on: AKT2; conditions: read-out: apparent Kd, n = 1
[7] = tested on: TGFBR1; conditions: read-out: apparent Kd; compound concentrations:100 nM and 1000 nM (sheet 'Samples'); n = 1
[8] = tested on: MAP4K2; conditions: read-out: apparent Kd; compound concentrations:100 nM and 1000 nM (sheet 'Samples'); n = 1
[9] = tested on: SLK; conditions: read-out: apparent Kd, n = 1
[10] = tested on: TP53RK; conditions: read-out: apparent Kd, n = 1
[11] = tested on: MAP4K5; conditions: read-out: apparent Kd; compound concentrations:100 nM and 1000 nM (sheet 'Samples'); n = 1
[12] = tested on: TAOK1; conditions: read-out: apparent Kd, n = 1
[13] = tested on: STK11; conditions: read-out: apparent Kd, n = 1
[14] = tested on: MAP4K3; conditions: read-out: apparent Kd; compound concentrations: 100 nM and 1000 nM (sheet 'Samples'), CATDS: 1.6349767602700901E-2; n = 1
[15] = tested on: MAP2K2; conditions: read-out: apparent Kd; compound concentrations:100 nM and 1000 nM (sheet 'Samples'); n = 1
[16] = tested on: PIK3C2A; conditions: read-out: apparent Kd, n = 1
[17] = tested on: AKT3; conditions: read-out: apparent Kd; compound concentrations: 100 nM and 1000 nM (sheet 'Samples'), CATDS: 1.8504555943704901E-2; n = 1
[18] = compound concentrations:100 nM and 1000 nM (sheet 'Samples')

CN(C)CC(O)COc1ccc(Nc2nccc(-c3cnn4nc(N5CCOCC5)ccc34)n2)cc1 (stereo not drawn) [GW767488X]
potency estimated from few doses [1]: 0.455 µM
potency estimated from few doses [2]: 1.36 µM
potency estimated from few doses [3]: 2.01 µM
potency estimated from few doses [4]: 0.314 µM
potency estimated from few doses [5, 18]: 0.581 µM

CNc1cc(-c2ccc3c(N)n[nH]c3c2)nc(N)n1 [GSK2224810A]
potency estimated from few doses [6, 18]: 1.88 µM
potency estimated from few doses [7]: 1.16 µM

O=C(O)C(F)(F)F.O=c1[nH]ccc2nc(N[C@@H]3CCNC3)nc(Nc3cc(Cl)cc(Cl)c3)c12 [GSK2188764A]
potency estimated from few doses [8]: 0.0701 µM
potency estimated from few doses [9, 18]: 0.826 µM

Cl.Nc1nc(-c2ccc3c(c2)C(=Cc2cc(Br)c(O)c(Br)c2)C(=O)N3)cs1 [GW407323A]
potency estimated from few doses ([10]; compound concentrations: 100 nM and 1000 nM (sheet 'Samples'), CATDS: 2.8034660612356401E-2): 1.95 µM

Cc1occc1-c1nc(N)c(OC[C@@H](N)Cc2c[nH]c3ccccc23)cc1-c1cc2c(C)n[nH]c2cn1 [GSK1660450B]
potency estimated from few doses [11]: 0.0505 µM
potency estimated from few doses [12, 18]: 0.012 µM

COc1cc[nH]c1/C=C1\C(=O)Nc2ccc(F)c(C#C[C@@H](O)[C@@H](N)[C@@H](C)O)c21 [RO0283120-000]
potency estimated from few doses [8]: 1.07 µM
potency estimated from few doses [13, 18]: 1.01 µM

NS(=O)(=O)c1ccc(NC=C2C(=O)Nc3ccc4ncsc4c32)cc1 [GW589933X]
potency estimated from few doses [14]: 2.07 µM

Cc1cc(NC(=O)c2cccc(NC(=O)/C=C/CN(C)C)c2)ccc1Nc1nccc(-c2cccnc2)n1 [JNK-IN-7]
potency estimated from few doses [2]: 0.844 µM
potency estimated from few doses [4]: 1.38 µM
potency estimated from few doses [5, 18]: 1.57 µM

Nc1nc(-c2ccc3c(N)n[nH]c3c2)cc(N2CCCC(NC(=O)c3ccccc3)C2)n1 (stereo not drawn) [GSK2286775B]
potency estimated from few doses [6, 18]: 1.37 µM
potency estimated from few doses [3]: 0.298 µM
potency estimated from few doses [15]: 1.56 µM
potency estimated from few doses [16, 18]: 1.91 µM
potency estimated from few doses [10, 18]: 2.23 µM

Cl.Cn1c(=O)c(Cc2ccccc2F)cc2cnc(NC3CCOCC3)nc21 [RO3305377-001]
potency estimated from few doses [17]: 1.38 µM

CN[C@H](C#Cc1c(F)ccc2c1/C(=C/c1[nH]ccc1OC)C(=O)N2)CO.Cl [RO0283049-001]
potency estimated from few doses ([13]; compound concentrations: 100 nM and 1000 nM (sheet 'Samples'), CATDS: 2.2375085806392098E-2): 1.19 µM

CC(C)N1CC(=O)N(C)c2cnc(Nc3cccc(S(=O)(=O)CCN4CCOCC4)c3)nc21 [BI00009348]
potency estimated from few doses ([9]; compound concentrations: 100 nM and 1000 nM (sheet 'Samples'), CATDS: 4.9346970439547798E-2): 1.92 µM

O=C(Nc1n[nH]c2nc(-c3ccccc3O)ccc12)C1CC1 [SB-711880]
potency estimated from few doses [8]: 1.46 µM
potency estimated from few doses [11]: 1.76 µM

COc1ccc(Nc2nccc(NCCNC(=O)Nc3cc(C)ccc3C)n2)cc1 [GSK1379899A]
potency estimated from few doses ([6]; compound concentrations: 100 nM and 1000 nM (sheet 'Samples'), CATDS: 3.9720416292935899E-2): 2.19 µM

Nc1nccc(-c2ccc3c(N)n[nH]c3c2)n1 [GSK1034945A]
potency estimated from few doses [10, 18]: 1.54 µM

CCC(CC)(CC)n1cnc2c(N)ncnc21 [SKF-97620]
potency estimated from few doses ([16]; compound concentrations: 100 nM and 1000 nM (sheet 'Samples'), CATDS: 2.66380598887557E-2): 1.43 µM
potency estimated from few doses ([5]; compound concentrations: 100 nM and 1000 nM (sheet 'Samples'), CATDS: 3.20593447179814E-2): 0.852 µM

COc1ccccc1CNC1=NC(=O)/C(=C/c2ccc3ncccc3c2)S1 [RO4503315-000]
potency estimated from few doses ([12]; compound concentrations: 100 nM and 1000 nM (sheet 'Samples'), CATDS: 7.1757893284069299E-2): 1.13 µM
